Shown are actives, neighbours in structure and some others; about 2.4% of the full set was active somewhere.
D2 antag = HTS Assay for Allosteric Antagonists of the Human D2 Dopamine Receptor: Primary Screen for Antagonists; D(2) dopamine receptor (Homo sapiens), P14416; actives 2% (n = 340,000); inhibition, % at 10 µM; AID 485344, 2010; HEK293 TREx D2 cells, calcium flux, dopamine EC80; in the data active = inhibition above about 30%; inactive = below that, where a call was filed
Target sequence (P14416 whole entry, looked up): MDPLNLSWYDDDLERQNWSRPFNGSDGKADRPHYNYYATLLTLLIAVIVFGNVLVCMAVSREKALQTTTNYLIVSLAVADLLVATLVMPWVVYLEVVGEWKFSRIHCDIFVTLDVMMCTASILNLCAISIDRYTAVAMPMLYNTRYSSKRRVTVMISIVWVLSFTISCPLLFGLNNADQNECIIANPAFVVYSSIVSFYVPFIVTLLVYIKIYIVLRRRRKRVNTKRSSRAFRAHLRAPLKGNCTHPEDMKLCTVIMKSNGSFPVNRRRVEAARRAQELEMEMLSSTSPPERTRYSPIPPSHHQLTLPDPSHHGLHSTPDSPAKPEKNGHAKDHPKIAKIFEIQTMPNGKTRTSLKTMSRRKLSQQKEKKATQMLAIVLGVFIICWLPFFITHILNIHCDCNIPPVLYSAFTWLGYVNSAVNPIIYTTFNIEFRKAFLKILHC
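Read-out: kinetic calcium fluorescence (1 cycle/s) in inducible HEK293 T-REx D2 cells after an EC80 dopamine addition that followed 180 s compound preincubation. Loss of the dopamine response indicates antagonism.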
D2 PAM-1 = HTS Assay for Positive Allosteric Modulators of the Human D2 Dopamine Receptor: Primary Screen for Potentiators. actives 0.34% (n = 340,000). HEK293 T-REx D2, calcium flux, EC20 dopamine potentiation. potentiation, % at 10 µM;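 active = potentiation over 3 SD above the plate norm, cut at about 30% in these data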
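Cells plated with tetracycline inducer and held overnight at 30 C; calcium dye loaded 30–90 min at room temperature; baseline taken, compound added and read 180 s; EC20 dopamine then added and read 180 s.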
D2 ag-1 = HTS Assay for Allosteric Agonists of the Human D2 Dopamine Receptor: Primary Screen for Agonists; activation, % at 2 µM; HEK293 T-REx D2 cells, calcium flux agonist mode; AID 485358, 2010; D(2) dopamine receptor (Homo sapiens), P14416; actives 0.53% (n = 340,000);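 active = activation over 3 SD above normal in the single-dose calcium agonist read, cut at about 30% in these data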
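Tetracycline-induced HEK293 T-REx cells with force-coupled D2 receptor, plated overnight at 30 C, loaded with no-wash calcium dye. After a 10 s baseline, compound was pin-added and calcium flux read kinetically for 180 s; calcium rises flagged agonists.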
D2 PAM-2 = Beta-Arrestin HTS for Positive Allosteric Modulators of the Human D2 Dopamine Receptor: Potentiators. potentiation, % (concentration not given with the values). D(2) dopamine receptor (Homo sapiens), P14416. DiscoveRx D2 beta-arrestin cells, luminescence, 90 min; 100% = 57 uM dopamine signal. actives 0.23% (n = 360,000); in the data active = potentiation above about 50%; inconclusive = mostly about 30% to 49%
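PathHunter beta-arrestin assay in DiscoveRx D2 cells. Compounds were added with an EC20 of dopamine (50 nM final) for 90 min at 37 deg C. Luminescence was read 1 h after detection reagent, with 57 uM dopamine as the EC100 control.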
D2 ag-2 = Beta-Arrestin HTS for Positive Allosteric Modulators of the Human D2 Dopamine Receptor: Agonists | actives 0.084% (n = 360,000) | activation, % (test concentration not listed) | DiscoveRx PathHunter D2 beta-arrestin, luminescence, 90 min; 100% = 57 uM dopamine signal | D(2) dopamine receptor (Homo sapiens), P14416; in the data active = activation above about 40%; inconclusive = between about 15% and that limit
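DiscoveRx PathHunter D2 beta-arrestin cells (2,100/well) attached overnight, then compound-stimulated 90 min at 37 C in HBSS/10 mM HEPES/0.1% Tween-20 buffer; beta-galactosidase complementation read by luminescence after 1 h at ambient temperature. Dopamine 57 uM final (EC100) as control.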
Numbers stand for hits.

How did COc1cccc(NC(=O)N2CCN3CCCCC3C2)c1 (configuration not stated) do in these assays?
D2 PAM-1: inactive; D2 ag-1: inactive

What do the screens show for `CC1CCN(C(=O)c2cc(-c3ccc4c(c3)OCO4)on2)CC1`?
D2 antag: inactive; D2 PAM-1: 36; D2 ag-1: inactive; D2 PAM-2: inactive; D2 ag-2: inactive

Results for Cc1cc(C)c(C(=O)OCc2csc(CC(=O)Nc3ccccc3C)n2)c(C)c1 ?
D2 antag: inactive; D2 PAM-1: inactive; D2 ag-1: inactive; D2 PAM-2: inactive; D2 ag-2: inactive

Results for COc1ccc(NC(=O)c2c(C)oc3ccc(O)c(CN4CCCCCC4)c23)cc1Cl ?
D2 ag-1: inactive

What do the screens show for `O=C(CCN1CCN(c2ccccc2)CC1)NNC(=O)c1ccccc1`?
D2 PAM-2: inactive; D2 ag-2: inactive

Results for CC1Cc2nc(SCC(=O)OCc3ccccc3)n(C)c(=O)c2S1 (configuration not stated) ?
D2 antag: inactive; D2 PAM-1: 35; D2 ag-1: inactive; D2 PAM-2: inactive; D2 ag-2: inactive

How did Cc1ncoc1C(=O)N1CCc2c([nH]c3ccccc23)C1C1CCCCC1 (configuration not stated) do in these assays?
D2 antag: inactive; D2 PAM-1: inactive; D2 ag-1: inactive; D2 PAM-2: inactive; D2 ag-2: inactive

How did CCOc1ccc(-n2ccnc2SCC(=O)Nc2cccc3ccccc23)cc1 do in these assays?
D2 PAM-1: inactive; D2 ag-1: inactive

Results for Cc1ccc(OCCCCN2CCc3ccccc3C2)cc1 ?
D2 antag: 73; D2 PAM-1: inactive; D2 ag-1: inactive; D2 PAM-2: inactive; D2 ag-2: inactive

How did CCOC(=O)C1(c2csc(N)n2)COC(=O)C1 (configuration not stated) do in these assays?
D2 antag: 44; D2 PAM-1: inactive; D2 ag-1: inactive; D2 PAM-2: inactive; D2 ag-2: inactive

Results for CS(=O)(=O)c1ccc(C(=O)OC2CCOC2=O)cc1[N+](=O)[O-] (configuration not stated) ?
D2 antag: inactive; D2 PAM-1: inactive; D2 ag-1: inactive; D2 PAM-2: inactive; D2 ag-2: inactive

What do the screens show for `O=C(Nc1ccc(NC(=O)c2ccc([N+](=O)[O-])o2)cc1Cl)c1ccco1`?
D2 antag: 39.8; D2 PAM-1: inactive; D2 ag-1: inactive; D2 PAM-2: inactive; D2 ag-2: inactive

What do the screens show for `Cc1ccc(OCCCNCCO)c(Br)c1`?
D2 antag: 39; D2 PAM-1: inactive; D2 ag-1: inactive; D2 PAM-2: inactive; D2 ag-2: inactive

Results for CCCCn1nnc(NC(=O)c2ccc(-c3ccccc3[N+](=O)[O-])o2)n1 ?
D2 antag: 52; D2 PAM-1: inactive; D2 ag-1: inactive; D2 PAM-2: inactive; D2 ag-2: inactive

How did COc1cc(OC)cc(C(=O)O/N=C(\N)c2ccncc2)c1 do in these assays?
D2 antag: inactive; D2 PAM-1: inactive; D2 ag-1: inactive; D2 PAM-2: 111; D2 ag-2: inconclusive

What do the screens show for `CCOC(=O)C(NC(=O)c1ccccc1)(Nc1cc(C)on1)C(F)(F)F` (configuration not stated)?
D2 antag: 31; D2 PAM-1: inactive; D2 ag-1: inactive; D2 PAM-2: inactive; D2 ag-2: inactive

How did CCOc1cc(/C=N/NC(=O)c2cccnc2)ccc1O do in these assays?
D2 antag: 31.4; D2 PAM-1: inactive; D2 ag-1: inactive; D2 PAM-2: inactive; D2 ag-2: inactive

How did COc1cccc(NC(=O)c2sc3nc(C)c(C(=O)Nc4ccc(C)cc4C)c(-c4ccc(C)o4)c3c2N)c1 do in these assays?
D2 PAM-1: inactive; D2 ag-1: inactive

How did C=CCN(c1ccccc1)S(=O)(=O)c1cccc(C(=O)NCC(c2ccc(OC)cc2)N2CCCCC2)c1 (configuration not stated) do in these assays?
D2 antag: 55; D2 PAM-1: inactive; D2 ag-1: inactive; D2 PAM-2: inactive; D2 ag-2: inactive

Results for O=C(Nc1c(C(=O)N2CCN(c3ccccc3)CC2)oc2ccccc12)c1ccco1 ?
D2 PAM-1: inactive; D2 ag-1: inactive

What do the screens show for `CCCSc1ccc([C@@H]2[C@@H]3C(=O)N(C)C(=O)[C@@H]3[C@]3(C(=O)OC)CCCCN23)cc1OC`?
D2 antag: 35; D2 PAM-1: inactive; D2 ag-1: inactive; D2 PAM-2: inactive; D2 ag-2: inactive

What do the screens show for `CCS(=O)(=O)N1CCCC(C(=O)NC2CCCCC2C)C1` (configuration not stated)?
D2 antag: inactive; D2 PAM-1: inactive; D2 ag-1: inactive; D2 PAM-2: inactive; D2 ag-2: inactive

How did COc1ccc(C2=NS(=O)(=O)N(C)C(C(=O)N3CCC(C(N)=O)CC3)=C2)cc1 do in these assays?
D2 antag: 35.3; D2 PAM-1: inactive; D2 ag-1: inactive; D2 PAM-2: inactive; D2 ag-2: inactive

Results for CCOC(=O)C1(Cc2ccccc2C(F)(F)F)CCN(C2CCSC2)CC1 (configuration not stated) ?
D2 antag: 50; D2 PAM-1: inactive; D2 ag-1: inactive; D2 PAM-2: inactive; D2 ag-2: inactive

Results for O=C(CSc1nc2c([nH]c3ccccc32)c(=O)n1-c1cccc(Cl)c1)c1ccccc1 ?
D2 PAM-1: inactive; D2 ag-1: inactive

Results for Cc1ccccc1N(C(=O)c1csnn1)C(C(=O)NC(C)(C)C)c1cccs1 (configuration not stated) ?
D2 antag: 36; D2 PAM-1: inactive; D2 ag-1: inactive; D2 PAM-2: inactive; D2 ag-2: inactive

How did COCCOC(=O)c1c(C)oc2ccc(OCc3ccccc3)cc12 do in these assays?
D2 antag: 64.5; D2 PAM-1: inactive; D2 ag-1: inactive; D2 PAM-2: inactive; D2 ag-2: inactive

What do the screens show for `CCOC(=O)C1CCN(Cc2ccc(OC)cc2OC)CC1`?
D2 antag: inactive; D2 PAM-1: inactive; D2 ag-1: inactive; D2 PAM-2: inactive; D2 ag-2: inactive

What do the screens show for `Cc1nc2scc(C)n2c(=O)c1S(=O)(=O)Nc1cccc(C(F)(F)F)c1`?
D2 PAM-1: inactive; D2 ag-1: inactive

What do the screens show for `COc1cccc(C2C(C(=O)Nc3ccccc3OC)=C(C)Nc3nc4ccccc4n32)c1` (configuration not stated)?
D2 PAM-1: inactive; D2 ag-1: inactive

Results for O=C(NCCNC(=O)c1ccc(-c2cccc(Cl)c2)o1)c1cnccn1 ?
D2 PAM-2: inactive; D2 ag-2: inactive

Results for O=c1oc2c(CN3CCOCC3)c(O)ccc2c2c1CCC2 ?
D2 antag: inactive; D2 PAM-1: inactive; D2 ag-1: inactive; D2 PAM-2: inactive; D2 ag-2: inactive
